Source: PubChem (several laboratories)
TROY signal inh – inhibitors of TROY-driven NF-kB signaling, primary screen, Q293 LMP1-TROYcd cells, NF-kB luciferase, uHTS; AID 1347056, 2019; Q293 LMP1-TROYcd NF-kB luciferase reporter, 4 h; inhibition, % at 10 µM; actives 0.98% (n = 360,000);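 active = compounds whose plate-normalised and pattern-corrected inhibition of the luciferase reporter signal at the single screening dose is 50% or more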
HSF-1 act – HSF-1 activators, primary screen, NIH3T3-HGL cells, MG132 stress, luminescence, single point; activation, % at 9 µM; actives 1.7% (n = 300,000); AID 504408, 2011; NIH3T3-HGL HSF-1 luciferase reporter, 8 h; 100% = twice DMSO control signal;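 active = mean replicate activation of at least 50% with a set share of replicates each reaching 50%; inconclusive = only one of those two conditions met; inactive = mean below 50% and too few replicates reaching it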;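 note: 0% = median of the neutral control wells and 100% = twice that signal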
TWEAK-Fn14 inh – inhibitors of TWEAK-Fn14 signaling, primary screen, luciferase reporter cells, uHTS; TWEAK-stimulated Fn14 reporter cells, luciferase luminescence, 8 h; inhibition, % at 10 µM; actives 2% (n = 360,000); in the data active = inhibition above about 50%
LGR2 inh – inhibitors of bursicon-induced LGR2 CRE-luciferase signal, primary screen, cell-based, HEK293, CRE-luciferase reporter, bursicon stimulation; bursicon-stimulated, 4 h; Drosophila bursicon receptor LGR2 (rickets); inhibition, % at 9.99 µM; actives 0.35% (n = 380,000);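 active = drop in luminescence signal, shown as inhibition above about 50% in the replicate tests, limit read from the data, passing the limit was not always enough; inconclusive = probably only some replicates passing the limit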;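 note: agonist challenge used bursicon conditioned medium at about half maximal strength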
HSF1 inhib – HSF1 inhibitors in luciferase reporter cells, primary screen, cell-based, NIH3T3, luminescence; actives 0.77% (n = 300,000); NIH3T3-HGL HSE-luciferase, MG132-induced, luminescence 8 h; hits give low values; activity change, negative = inhibition, % at 7.5 µM (by protocol);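 active = more than half of replicate wells show activity change below -50%, luminescence cut by over half; inconclusive = some wells, but at most half, below -50%; inactive = no replicate well below -50%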;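 note: luciferase reports HSF-1 transcriptional activity via heat shock element; 0% = median of DMSO wells and -100% = zero luminescence signal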
LMP1 NFkB inh – EBV LMP1-driven NF-kappaB luciferase reporter inhibitors, primary screen, cell-based, luminescence, single point | LMP1-induced NF-kappaB luciferase reporter cells | AID 504558, 2011 | actives 0.69% (n = 350,000) | inhibition, % at 12.5 µM; in the data active = inhibition above about 41%; inconclusive = no clear call, values can overlap the other calls;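 note: 0% = neutral control wells and 100% = reference inhibitor control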
Active calls of the source: *; ? = inconclusive; . = not tested or not shown. Only some compounds are listed: those with a hit (about 3.6% of all), similar ones and a draw of the others.

SMILES	TROY signal inh	HSF-1 act	TWEAK-Fn14 inh	LGR2 inh	HSF1 inhib	LMP1 NFkB inh
C[C@H]1CN([C@@H](C)CO)C(=O)c2cccc(NS(=O)(=O)c3ccc(Cl)cc3)c2O[C@H]1CN(C)C(=O)Nc1ccc(C(F)(F)F)cc1	.	.	.	-24	.	.
N#C[C@H]1[C@H](c2ccccc2)[C@@H](CO)N1C(=O)Cc1ccccn1	.	.	.	17	.	.
CO[C@H]1CN(C)C(=O)c2ccc(NC(=O)NC(C)C)cc2OC[C@H](C)N(S(C)(=O)=O)C[C@H]1C	.	.	.	2	.	.
Cc1ccc(SCc2[nH]nc3c2C(c2ccco2)C(C#N)=C(N)O3)cc1 (stereo unspecified)	7	29	19	.	19	13
CCc1ccc(-c2nc(CSCC(=O)NC3CC3)c(C)o2)cc1	0	-78	11	-15	-71*	4
COc1cccc(-n2nnc3c(=O)n(Cc4ccccc4Cl)cnc32)c1	-35	-62	-24	-15	-58*	-4
Cc1ccoc1C(=O)Nc1ccc(CC(=O)O)cc1	14	-40	76*	.	-20	44*
O=C(/C=C\Nc1cccc(F)c1)c1ccc2c(c1)OCO2	3	-8	81*	.	-15	18
COC(=O)c1sc(-c2ccc(C(C)(C)C)cc2)cc1NC(=O)c1ccccc1C(=O)O	52*	-39	-8	-100	-34	-21
C[C@@H]1CN([C@H](C)CO)C(=O)c2cccc(NC(=O)c3ccc(-c4nccs4)cc3)c2O[C@H]1CN(C)CC1CCCCC1	.	.	.	0	.	.
COc1ccc2cc(C(N)=O)c(=Nc3ccc(C)cc3)oc2c1	7	0	67*	-13	-3	26
CN(C)C(=O)CSc1n[nH]c(=O)[nH]c1=O	6	-92	-16	3	-89*	4
COc1cccc(/C=C/C(=O)c2ccc[nH]2)c1	-76	86*	12	.	50	-30
N#Cc1nc(NCC(F)F)nc(Nc2cc(F)cc(F)c2)n1	46	.	92*	27	.	-5
C[C@@H]1CN([C@H](C)CO)C(=O)c2cc(NC(=O)Nc3cccc4ccccc34)ccc2O[C@H]1CN(C)C	.	.	.	6	.	.
CO[C@H]1CN(C)C(=O)c2ccc(NC(=O)C3CC3)cc2OC[C@H](C)N(Cc2cccc(F)c2)C[C@@H]1C	.	.	.	6	.	.
CCN(CC)CCN(C(=O)c1ccc2c(c1)CCCC2)c1nc2ccc(F)cc2s1	55*	-14	36	1	-11	-12
COc1ccc(S(=O)(=O)N(C)C[C@@H]2Oc3ccc(NC(=O)Cn4cnnn4)cc3C(=O)N([C@H](C)CO)C[C@@H]2C)cc1	.	.	.	14	.	.
COc1ccc(NC(=O)Nc2ccc3c(c2)C(=O)N([C@@H](C)CO)C[C@H](C)[C@@H](CN(C)S(=O)(=O)c2cn(C)cn2)OCCCC[C@@H](C)O3)cc1	.	.	.	5	.	.
Cc1cccc(C(=O)NC(=S)NNC(=O)Cc2ccccc2)c1	-46	10	-52	-6	5	5
CCOC(=O)CSc1n[nH]c(NC(=O)c2ccc(F)cc2)n1	5	-5	50*	.	-1	9
Cc1c(-c2ccccc2)oc2c(C(=O)N3CCN(c4ccccc4F)CC3)cccc2c1=O	18	-4	54*	-9	-4	5
O=C1c2ccccc2C(=O)N1CCCCSc1nnnn1-c1ccccc1	-10	53*	-6	.	19	1
C[C@@H]1CN([C@H](C)CO)C(=O)c2cc(NS(=O)(=O)c3cccs3)ccc2O[C@H]1CN(C)S(C)(=O)=O	.	.	.	5	.	.
O=C(Cc1ccccc1)Nc1nc2ccccc2[nH]1	64*	8	39	-33	-4	-5
SMILES	TROY signal inh	HSF-1 act	TWEAK-Fn14 inh	LGR2 inh	HSF1 inhib	LMP1 NFkB inh
CCOc1ccc2nc(COC(=O)c3ccncc3)c(C(=O)c3ccccc3)[n+]([O-])c2c1	61*	-41	52*	-47	-39	.
C[C@H](CO)N1C[C@H](C)[C@@H](CN(C)S(=O)(=O)c2cn(C)cn2)Oc2ccc(NC(=O)CCCCCC(=O)Nc3ccccc3N)cc2C1=O	.	.	.	-11	.	.
Cc1ccc(OCC(=O)Nc2ccccc2[N+](=O)[O-])c(Br)c1	-61	55*	-2	-56	38	-51
Cc1nnc(C)c2c(C)n(-c3ccc4ncccc4c3)c(C)c12	52*	4	1	-14	1	-1
COC(=O)Cc1ccc(NC(=O)c2ccc(C)c(C)c2)cc1	-67	71*	-6	.	39	-8
Cc1ccc(S(=O)(=O)c2c(C)cc(C)nc2N2CCCCC2)cc1	-20	58*	6	12	23	-11
C[C@@H]1CN([C@H](C)CO)C(=O)c2cc(-c3ccc(C(=O)N(C)C)cc3)cnc2O[C@H]1CN(C)C(=O)CN(C)C	.	.	.	9	.	.
C/C(=N\NC(=O)C1COc2ccccc2O1)c1cc2ccccc2o1 (stereo unspecified)	-21	-2	5	-3	-8	40*
CC(=O)c1c(C)[nH]c(C)c1C(C)=O	10	0	62*	.	-6	-3
Cc1ccc2nc(N3CCN(Cc4nnnn4Cc4ccccc4)CC3)c(C#N)cc2c1	7	-69	-10	.	-62*	11
COc1cc(C(=O)NC(=S)Nc2csc(-c3ccc(F)cc3)n2)cc(OC)c1OC	56*	32	10	10	0	-2
N/C(Cc1ccc([N+](=O)[O-])cc1)=N\OC(=O)c1ccccc1F	-80	66*	-29	-43	49	-20
Cc1nc([N+](=O)[O-])c(Br)n1CC(=O)c1ccc(Cl)cc1	23	29	46	.	14	11
O=C(O)c1cc(-c2ccc3c(c2)OCO3)nc2ccc(Cl)cc12	-54	5	-17	19	-3	4
CO[C@H]1CN(C)C(=O)c2ccc(NC(=O)c3cnccn3)cc2OC[C@@H](C)N(C(C)=O)C[C@@H]1C	.	.	.	-2	.	.
COc1cc(CCC(=O)OCn2nnc3ccccc3c2=O)cc(OC)c1OC	18	-84	-10	.	-81*	3
C[C@H](CO)N1C[C@H](C)[C@@H](CN(C)S(C)(=O)=O)OCCCC[C@H](C)Oc2ccc(NC(=O)c3ccccc3)cc2C1=O	.	.	.	3	.	.
COc1ccc(NC(=O)CSc2nnc3ccc(-c4ccncc4)nn23)cc1OC	15	-80	-6	10	-75*	0
CCCC(=O)N1CC2(C1)CN(C(=O)C1CCCCC1)[C@H](CO)c1[nH]c3cc(OC)ccc3c12	.	.	.	7	.	.
NC(=O)c1ccccc1NC(=O)/C=C/C(=O)O	-40	?	-12	.	25	5
CCN1CCc2c(sc(NC(=O)c3cc4ccccc4cc3OC)c2C(N)=O)C1	-12	-64	-15	-10	-51*	-19
